Most compounds without a hit are left out; they make up all but 2.8% or so of the library.
POLH inh: blocks human DNA polymerase eta activity. Q9Y253. recombinant Pol eta, fluorescent DNA replication assay. Potency, µM (highest dose often 114 µM), most hits filed as inhibitors. actives 1.2% (n = 390,000). AID 588591
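Pol eta at 10 nM preincubated with compounds 15 min at room temperature; reaction started with fluorescent substrate (50 nM final) and read kinetically at 0 and 10 min.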
Pol beta inh: DNA polymerase beta (human) inhibition; Pol beta primer extension/strand displacement, fluorescence kinetic; Potency, µM (top dose mostly 114 µM), hits mostly inhibitors; actives 1.3% (n = 340,000)
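Kinetic readout of DNA synthesis with strand displacement by Pol beta. Compound and 10 nM enzyme sit 15 min at room temperature; 50 nM substrate starts the reaction, read immediately and at 10 min.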
WRN inhibitor: WRN helicase (human) inhibition; Q14191; WRN helicase unwinding, fluorescent forked duplex, kinetic; Potency, µM (top dose mostly 114 µM), actives largely listed as inhibitors; actives 0.46% (n = 360,000); AID 651768; note: nearly all actives have a fitted effect of over 55% in size
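WRN at 20 nM final was preincubated with compound for 15 min at room temperature; reaction started with 100 nM forked duplex oligonucleotide carrying fluorophore and quencher plus 2 mM ATP (final). Unwinding followed kinetically by red fluorescence (ex 525/em 598 nm).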
Pol kappa inh: DNA polymerase kappa (human) inhibition. AID 588579. purified Pol kappa, fluorescent DNA synthesis assay, 10 min. Potency, µM (top dose mostly 107 µM), actives largely listed as inhibitors. actives 0.53% (n = 400,000)
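Fluorescent qHTS in 1536-well format: enzyme (10 nM) and compound sat 15 min at room temperature before 50 nM substrate (final) was added. Signal taken at 0 and 10 min; no-enzyme buffer wells were negative controls.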
PI5P4Ka inh: inhibitors of human PI5P4K alpha | PI5P4Kalpha enzyme, ADP-Glo luminescence, 60 min; active compounds read low | actives 1.2% (n = 330,000) | max response, %; active = max response of -50% or lower; inconclusive = between -30% and -50%; inactive = -30% or higher; note: value at the top dose of about 77 µM
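Compounds were pin-transferred onto PI5P4Kalpha and substrate in HEPES pH 7.4 buffer with EGTA, CHAPS and 5% DMSO. ATP (5 microM final) started the reaction, which ran 60 minutes at room temperature before ADP-Glo detection.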
POLI inh: inhibitors of human DNA polymerase iota. Potency, µM (doses to about 115 µM), most hits filed as inhibitors. Q9UNA4. Pol iota fluorescent replication assay, 10 min. actives 1% (n = 390,000)
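Pol iota at 10 nM preincubated 15 min with compounds at room temperature; reaction started with fluorescent substrate, 50 nM final. Fluorescence read kinetically at 0 and 10 min; buffer-only wells as negative control.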
A number is an active result; . = inactive; ? = inconclusive; / = no result shown; [ ] = another dose, or the depositor's remark. Unless noted, calls come from the whole dose curve; as a rule, active = well fitted curve in the direction sought with a large enough effect; inconclusive = small, poorly fitted or top-dose-only effect, or another doubt; inactive = no such curve, though single readings can be large; an effect the other way counts as inactive or inconclusive.

SMILES	POLH inh	Pol beta inh	WRN inhibitor	Pol kappa inh	PI5P4Ka inh	POLI inh
CN(C)c1ccc(CC2C(=O)Nc3ccccc32)cc1 (stereo unspecified)	.	.	.	.	.	25µM
COc1cccc(NC(=O)CN(C)CC(=O)NCc2ccco2)c1	.	/	.	.	.	.
COC(=O)CSC1=C(C#N)C(=O)NC(c2ccccc2)S1 (stereo unspecified)	.	.	.	.	-55.7	.
Cc1ccc(Nc2n[nH]c(=S)s2)cc1C	.	/	.	/	-74	/
COc1cc(C(=S)N2CCCCC2)ccc1O	.	.	.	.	/	56.2µM
C=CCn1c(SCc2ccccc2F)nc2cc(C(=O)O)ccc2c1=O	.	.	.	.	-74	.
O=C(CC1C[C@H](C(=O)N2CCCCC2)[C@@]2(CCc3ccccc3)c3[nH]c4ccccc4c3CCN2C1=O)NCCc1ccccn1 (stereo partly specified)	.	/	.	.	.	.
O=C(O)c1cccc(CN2C(=O)S/C(=C/c3ccccc3[N+](=O)[O-])C2=O)c1	79µM	.	.	.	.	20µM
Cc1cc(N2CCN(c3cccc(C)c3C)CC2)n2cnnc2n1	.	0.16µM	/	.	/	?
O=C1CC(C(=O)Nc2ccc(O)c(C(=O)O)c2)C(c2ccccc2)O1 (stereo unspecified)	50µM	.	.	.	/	?
CN(C)c1ccc(/C=C/c2ccnc3ccccc23)c(N)c1	/	/	/	.	/	.
COc1cc(CN2C(=O)C(Cc3ccccc3)ON=C2c2ncccc2C)cc(OC)c1 (stereo unspecified)	/	/	.	/	.	/
N#Cc1c(N(CCO)CCO)nc(N)c2c(N)nc3c(c12)CC(=O)N3Cc1cccs1	40µM	.	.	.	?	3.5µM
O=[N+]([O-])c1cccc(CON=Cc2cc(Cl)ccc2O)c1	.	/	.	/	.	/
O=C(CSc1ncccc1-c1nc2ccccc2[nH]1)NCc1ccco1	25µM	32µM	?	50µM	/	?
COc1ccc(N2CCN(C(=O)COC(=O)CC(NC(N)=O)c3ccc(Cl)cc3)CC2)cc1 (stereo unspecified)	.	/	.	/	.	/
Cc1cc(=O)oc2cc(OCC(=O)N/N=C/c3cc([N+](=O)[O-])ccc3O)ccc12	?	31.6µM	.	.	.	?
C#CCOCCOCCOCCNc1nc(N2CCN(C(=O)Cn3cc(CCCN=C(N)N)nn3)CC2)nc(N2CCN(C(=O)[C@H]([C@@H](C)CC)n3cc(CCC(=O)O)nn3)CC2)n1	.	.	.	.	.	89µM
CCOC(=O)C(C(C)=O)c1c(Br)c(O)c(O)c2c(C(=O)c3ccc(C)cc3)coc12 (stereo unspecified)	.	.	.	50µM	/	25µM
Cc1cccc2c(N=O)c(O)[nH]c12	35µM	.	.	.	-59	.
CCOCCCNC(=O)c1cc2c(-c3ccc(Cl)cc3)nn(C)c2s1	.	.	.	.	.	.
CC1=C(C(=O)Nc2ccc(C)cc2Cl)C2(CCCCC2)OC1=O	/	.	/	.	/	.
O=C1/C(=C/c2cccnc2)SC(=S)N1Cc1ccco1	?	/	.	.	.	.
Cc1ccc(N(CCC#N)C(=O)CSc2ccc3c(c2)OCCO3)cc1	.	.	.	.	.	.
O=C(Cc1cccc(NC(=O)C2CCCN(C(=O)C3CC3)C2)c1)Nc1cccc(C(=O)N2CCOCC2)c1 (stereo unspecified)	.	/	.	.	.	?
SMILES	POLH inh	Pol beta inh	WRN inhibitor	Pol kappa inh	PI5P4Ka inh	POLI inh
N#Cc1c2c(c(-c3ccco3)[nH]c1=O)CCCC2	.	.	?	?	/	28µM
O=C(CSc1nc2c(cnn2-c2ccccc2)c(=O)[nH]1)N1CCCCC1	.	.	.	.	.	.
Oc1c(Br)cc(/C=N/NC(=S)NCc2ccco2)cc1Br	.	?	.	.	-74	.
CC(NC(=O)/C(C#N)=C/c1ccc([N+](=O)[O-])o1)c1ccccc1 (stereo unspecified)	50µM	40µM	56µM	.	?	20µM
O=C(CSCc1ccc(Cl)cc1Cl)Nc1ccccc1C(=O)Nc1ccc(C(=O)O)cc1	.	.	.	.	.	.
CCOc1ccc2oc(=O)cc(CN3CCN(Cc4ccc(F)cc4)CC3)c2c1	.	.	/	.	/	.
O=C(OCc1nnc(-c2ccc([N+](=O)[O-])cc2)o1)C1CC(=O)N(CCc2ccccc2)C1 (stereo unspecified)	?	/	.	.	?	79µM
